Screening results from PubChem BioAssay.
In the library only some 1.1% were active in any assay of this set; here they are far more common.
CIT2-GFP yeast: alters CIT2-GFP fluorescence in TOR pathway yeast screen; AID 2029; 320,000 compounds, 0.065% hits; GFP response vs DMSO, % at 10 µM; S. cerevisiae CIT2-GFP strain, flow cytometry, 3 h; 100 means same as DMSO wells;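 active = GFP response relative to DMSO above a set limit, near the screen mean plus 3 SD, cut at about 150% in these data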;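 also: ratio of well median GFP fluorescence to mean of DMSO wells on the plate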
MEP2-GFP yeast: yeast TOR pathway MEP2-GFP modulation; S. cerevisiae MEP2-GFP strain, flow cytometry GFP, 3 h; 100% = DMSO control level; GFP response vs DMSO, % at 10 µM; 330,000 compounds, 0.51% hits;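 active = GFP response versus DMSO above a set limit, roughly screen mean plus 3 SD, cut at about 180% in these data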;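 also: median GFP fluorescence of the barcode-gated MEP2-GFP cells per well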
RPL19A-GFP yeast: alters RPL19A-GFP fluorescence in TOR pathway yeast screen; S. cerevisiae RPL19A-GFP strain, flow cytometry, 3 h; active compounds read low; percent response vs DMSO, % at 10 µM; 330,000 compounds, 0.3% hits;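 active = percent response vs DMSO below 50%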;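 also: median channel GFP fluorescence of the barcoded RPL19A-GFP strain; lower means less RPL19A-GFP as with rapamycin TOR inhibition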
VLA-4 inh: inhibition in a human VLA-4 binding assay. P13612. AID 2557. 330,000 compounds, 0.2% hits. inhibition, % (about 7 µM as worked out from the volumes in the protocol). VLA-4 expressing cells, ligand binding flow cytometry; in the data active = inhibition above about 50%
Target sequence (P13612 whole entry, looked up): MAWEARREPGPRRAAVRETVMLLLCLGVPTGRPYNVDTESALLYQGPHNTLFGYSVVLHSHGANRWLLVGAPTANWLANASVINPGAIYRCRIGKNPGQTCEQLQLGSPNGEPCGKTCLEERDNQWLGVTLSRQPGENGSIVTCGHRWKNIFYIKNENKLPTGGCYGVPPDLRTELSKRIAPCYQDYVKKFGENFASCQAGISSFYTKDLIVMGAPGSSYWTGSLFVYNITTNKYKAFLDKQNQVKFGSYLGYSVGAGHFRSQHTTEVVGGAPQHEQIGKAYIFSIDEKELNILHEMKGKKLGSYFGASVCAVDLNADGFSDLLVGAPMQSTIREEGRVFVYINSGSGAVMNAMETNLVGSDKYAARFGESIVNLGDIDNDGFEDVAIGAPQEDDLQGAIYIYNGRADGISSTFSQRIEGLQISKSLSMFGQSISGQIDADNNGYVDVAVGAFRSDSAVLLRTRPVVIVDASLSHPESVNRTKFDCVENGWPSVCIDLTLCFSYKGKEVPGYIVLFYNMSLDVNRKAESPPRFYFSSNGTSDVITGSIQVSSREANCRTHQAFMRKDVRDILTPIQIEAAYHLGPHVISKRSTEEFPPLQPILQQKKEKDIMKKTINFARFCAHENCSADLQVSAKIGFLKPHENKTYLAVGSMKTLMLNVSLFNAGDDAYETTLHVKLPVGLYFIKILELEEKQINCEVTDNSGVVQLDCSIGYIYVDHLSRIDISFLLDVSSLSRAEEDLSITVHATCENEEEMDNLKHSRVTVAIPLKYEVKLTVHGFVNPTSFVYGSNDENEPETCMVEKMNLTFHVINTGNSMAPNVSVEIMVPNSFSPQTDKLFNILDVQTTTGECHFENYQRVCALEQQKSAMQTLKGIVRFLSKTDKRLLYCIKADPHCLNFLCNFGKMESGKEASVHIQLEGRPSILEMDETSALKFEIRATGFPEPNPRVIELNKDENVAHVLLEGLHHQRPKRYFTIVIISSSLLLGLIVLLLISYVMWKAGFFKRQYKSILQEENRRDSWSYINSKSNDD
AGP1-GFP MLPCN: yeast TOR pathway AGP1-GFP modulation; 320,000 compounds, 0.02% hits; S. cerevisiae AGP1-GFP multiplex flow cytometry, 3 h; GFP as percent of DMSO wells; GFP response vs DMSO, % at 10 µM; AID 2066;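 active = GFP response relative to DMSO above a set limit, near screen average plus 3 SD, cut at about 150% in these data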;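 also: median GFP channel fluorescence of the gated AGP1 strain per well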
LAP4 TOR yeast: modulators of TOR pathway LAP4-GFP in S. cerevisiae; 320,000 compounds, 0.34% hits; GFP response vs DMSO, % at 10 µM; S. cerevisiae LAP4-GFP multiplex, flow cytometry GFP, 3 h; median GFP as percent of DMSO wells;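 active = GFP response vs DMSO above a set limit, about the screen mean plus 3 SD, cut at about 150% in these data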
VLA-4 mod pick: human VLA-4 allosteric modulation in cherry picked compounds. shares compounds with VLA-4 inh. 1,300 compounds, 2% hits. inhibition, % at 6.7 µM. U937 cells, HUTS-21 LIBS mAb binding, flow cytometry; LDV ligand present at threefold Kd; in the data active = inhibition above about 40%
Large screens that a line does not name were inactive (follow-up assays come after a bar, where shown).

CCCc1nc2ccccc2c(=O)n1/N=C/c1ccccc1O	VLA-4 inh 90.6 | VLA-4 mod pick inactive
O=C1Nc2ccccc2O/C1=C\c1c(F)cccc1Cl	none | VLA-4 mod pick inactive
CCCOc1ccc(N2C(=O)CC(N3CCC(C(=O)OCC)CC3)C2=O)cc1 (configuration not stated)	none | VLA-4 mod pick inactive
Cc1cccc(NC(=O)Cn2c(=O)oc3ccccc32)c1C	none | VLA-4 mod pick inactive
CN1CC(=O)Nc2ccccc2C1=O	none | VLA-4 mod pick inactive
O=C(N/N=C\c1cccnc1)c1cc(-c2ccc(Cl)s2)[nH]n1	VLA-4 inh 55.1 | VLA-4 mod pick inactive
COc1ccc(OC)c(C2CC(=O)Nc3cc(OC)c(OC)c(OC)c32)c1 (configuration not stated)	none | VLA-4 mod pick inactive
CC(C)(C)c1nnc(NC(=O)NS(=O)(=O)c2ccccc2)s1	VLA-4 inh 73.4 | VLA-4 mod pick inactive
CCCOCc1ccc(O)c2ncccc12	none
CCCc1ccc(OCCNC(=O)CC)cc1	VLA-4 inh 50.8 | VLA-4 mod pick inactive
COc1ccccc1-n1cnnc1SCc1csc(-c2ccccc2)n1	VLA-4 inh 95.2 | VLA-4 mod pick inactive
Cc1ccccc1NC(=O)NC1(C(=O)N2CCC(O)CC2)CCCCC1	none
O=C(NCc1ccco1)C(c1ccncc1)N(C(=O)Cn1nnc2ccccc21)c1ccccc1F (configuration not stated)	none
CCOc1c(OC)cccc1C1CC(=O)Nc2cc3c(cc21)OCCO3 (configuration not stated)	none | VLA-4 mod pick inactive
O=C(NCc1cccc(F)c1)c1ccc2nc(N3CCOCC3)sc2c1	none | VLA-4 mod pick inactive
O=C(Nc1ccc(NC(=O)c2cccs2)cc1)c1cccs1	none
Cc1ccc2c(c1)C1(OCCO1)C(=O)N2	none (no result: CIT2-GFP yeast)
O=C(CCN1C(=O)/C(=C/c2ccc(F)cc2)SC1=S)NCCCn1ccnc1	none
Cc1[nH]n(-c2ccccc2)c(=O)c1C(c1ccccc1C(=O)O)c1c(C)[nH]n(-c2ccccc2)c1=O	none
CC1(c2ccncc2)Nc2ccccc2-c2nc3ccccc3n21 (configuration not stated)	VLA-4 inh 51.4 | VLA-4 mod pick inactive
CCC(c1nnnn1Cc1ccco1)N(CCc1ccccc1)Cc1cc2cc(C)ccc2[nH]c1=O (configuration not stated)	none
CN1CC(=O)Nc2ccc(Br)cc2C1=O	CIT2-GFP yeast inconclusive, MEP2-GFP yeast inconclusive, RPL19A-GFP yeast inconclusive, VLA-4 inh 52.2, AGP1-GFP MLPCN inconclusive, LAP4 TOR yeast inconclusive | VLA-4 mod pick inactive
Cc1c(Cl)ccc2sc(NC(=O)c3ccco3)nc12	VLA-4 inh 53.5 | VLA-4 mod pick inactive
C[C@]12C=CC(=O)C=C1CC[C@@H]1[C@@H]2[C@@H](O)C[C@@]2(C)[C@H]1CC[C@]2(O)C(=O)COC(=O)CCC(=O)NCCc1ccc(O)cc1	none
O=C1CC(N2CCCCCC2)C(=O)N1c1ccc(F)cc1 (configuration not stated)	none
COc1ccc(CCNC(=O)Cn2c(=O)oc3ccccc32)cc1OC	none | VLA-4 mod pick inactive
COc1ccc(C(=O)OC(C)C(=O)NC(C)CCc2ccccc2)cc1OC (configuration not stated)	none | VLA-4 mod pick inactive
Cn1c(Sc2nc3ccccc3n2C)nc2ccccc21	VLA-4 inh 68.1 | VLA-4 mod pick inactive
O=C(Cn1ncc2c1-c1ccccc1OC2)N(Cc1ccco1)C1CCCCC1	none
Cc1cc(Cl)c(S(=O)(=O)NC(C(=O)O)C(C)C)cc1OCC(=O)NC1CCCCC1 (configuration not stated)	none
O=C(COc1coc(CN2CCCc3ccccc32)cc1=O)Nc1ccccc1	none
COCCn1c(=N)c(C(=O)NCCc2ccccc2)cc2c(=O)n3cccc(C)c3nc21	none
COc1cc(CCCN2C(=O)C(=O)NC[C@@H]2C(C)O)cc(OC)c1OC (some centres not stated)	none | VLA-4 mod pick inactive
Cc1cccc(NC(=O)c2ccc([N+](=O)[O-])o2)c1C	none
COC(=O)Oc1nsnc1N1CCOCC1	none
CC1C(=O)N2CCCc3cc(S(=O)(=O)Nc4ccccc4F)cc1c32 (configuration not stated)	none
COCCNC(=O)C(OC(=O)c1ccco1)c1ccccc1F (configuration not stated)	none
CCCCOc1ccc(C(=O)NCC(=O)NNC(=O)c2ccco2)cc1	none
CCOC(=O)CSc1nnc(CNC(=O)c2ccc(S(=O)(=O)N3CCOCC3)cc2)n1C	none | VLA-4 mod pick inactive
COc1ccc(Nc2nnc(C)c(=O)[nH]2)c(OC)c1	none
COc1ccc(C(=O)N2CCCC(N3CCN(c4ccccc4F)CC3)C2)c(OC)n1 (configuration not stated)	none
O=C(NCCc1ccc(Cl)cc1)c1ccc2nc(N3CCOCC3)sc2c1	none | VLA-4 mod pick inactive
CCOc1ccc(CNC(=O)c2ccc3nc(N4CCOCC4)sc3c2)cc1	none | VLA-4 mod pick inactive
CCCN(CC(=O)Nc1ccccc1C)C(=O)COC(=O)CSc1ccc([N+](=O)[O-])cc1	none
N/C(=N\OC(=O)c1ccc(Cl)cc1Cl)c1ccc(Cl)cc1	none
Cc1cc(C)nc(SC2=CS(=O)(=O)c3ccccc32)n1	none
COc1ccc2[nH]c(=O)c(-c3noc(-c4ccccc4)n3)cc2c1	VLA-4 inh 96.0 | VLA-4 mod pick inactive
COc1ccc2c(c1)C(c1ccc(Cl)cc1)NC(=O)C2 (configuration not stated)	none
C=CCC[C@@H](Cc1ccc(F)cc1)C(=O)OC[C@H](C)NC(=O)[C@@H](CC=C)CC(=O)N[C@@H](CO)Cc1ccccc1	none
COc1ccc(CNC(=O)COC(=O)c2ccc(S(=O)(=O)NCc3ccco3)cc2)cc1	none
Cc1c(Cl)cccc1NC(=O)CCN1C(=O)C2CC=CCC2C1=O (configuration not stated)	none (no result: CIT2-GFP yeast)
COc1cc(CCCN2C(=O)C(=O)NC[C@@H]2CC2CCCCC2)cc(OC)c1OC	none
COc1ccccc1-c1sc2ccccc2c1-c1ccc(OCCN2CCOCC2)cc1	none (no result: CIT2-GFP yeast, MEP2-GFP yeast, RPL19A-GFP yeast, VLA-4 inh, AGP1-GFP MLPCN, LAP4 TOR yeast) | VLA-4 mod pick inactive
